Inconclusive results are not listed. Calls of active or inactive are those of the source. Calls follow the shape of the dose curve; as a rule, active = well fitted inhibition curve with a large enough effect in the repeat runs; inconclusive = weak or mixed curves; inactive = no such curve, though single readings can be large or run the other way.
The compounds below were run against Cytochrome P450 3A4 (Homo sapiens) (UniProt P08684) (assay: Cytochrome P450 Family 3 Subfamily A Member 4 (CYP3A4) small molecule antagonists: luciferase reporter qHTS assay (AID 1671201; also: nearly all actives have a fitted effect of over 50% in size)). Conditions: P450-Glo CYP3A4 enzyme, luciferin luminescence, 1 h; series mostly up to 115 µM; activity change, negative = inhibition: at the top concentration.
Sequence of Cytochrome P450 3A4 (Homo sapiens) (P08684 whole entry, looked up): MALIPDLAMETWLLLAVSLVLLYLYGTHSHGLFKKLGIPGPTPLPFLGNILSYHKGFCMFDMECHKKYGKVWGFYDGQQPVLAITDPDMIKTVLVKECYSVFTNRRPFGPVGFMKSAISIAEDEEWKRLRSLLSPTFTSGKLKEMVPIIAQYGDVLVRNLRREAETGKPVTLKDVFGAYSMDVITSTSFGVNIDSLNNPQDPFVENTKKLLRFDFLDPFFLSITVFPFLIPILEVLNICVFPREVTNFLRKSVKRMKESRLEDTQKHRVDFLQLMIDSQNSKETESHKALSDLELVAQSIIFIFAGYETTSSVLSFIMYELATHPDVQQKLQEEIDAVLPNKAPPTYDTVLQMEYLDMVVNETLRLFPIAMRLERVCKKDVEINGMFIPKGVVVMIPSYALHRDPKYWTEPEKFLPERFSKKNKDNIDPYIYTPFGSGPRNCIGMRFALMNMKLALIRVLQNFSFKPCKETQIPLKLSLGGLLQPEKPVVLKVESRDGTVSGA
From the text: National Center for Advancing Translational Sciences [NCATS]
U.S. Environmental Protection Agency [EPA]
National Institutes of Environmental Health Sciences [NIEHS]
National Toxicology Program [NTP]
U.S. Food and Drug Administration [FDA]
Cytochrome P450 (CYP) enzymes are membrane-bound hemeproteins that play a key role in metabolism of drugs and xenobiotics. Evaluation of the effect of chemicals on CYP isozymes is useful to minimize the adverse drug reactions and toxicities in drug development process. Tox21 chemicals were tested for their effect on CYP enzyme activities by using P450-Glo (TM) screening systems (Promega Corporation, Madison, WI). These systems provide a luminescent method containing proluciferin substrates and are converted to luciferin products by CYP isozymes. The luciferin products formed are detected with a luciferin detection reagent, and the amount of light produced is proportional to CYP activity. P450-Glo (TM) CYP3A4 screening system (Catalog. No. V9910) was used to detect the compounds that interfere in CYP3A4 activity. The positive control compound used for CYP3A4 assay is ketoconazole (Sigma-Aldrich, St. Louis, MO).
Tox21 Assay Protocol Summary:
Two ul of enzyme-substrate mix was dispensed into medium binding white/solid 1536-well plates (Greiner Bio-One North America Inc., Monroe, NC) using a BioRaptr Flying Reagent Dispenser (FRD, Beckman Coulter, Brea, CA). Compounds dissolved in DMSO and positive control (ketoconazole) were transferred to the assay plates at 23 nl using a Pintool station (Wako, San Diego, CA). The assay plates were incubated at room temperature for 10 min. Then 2 ul of NADPH regeneration solution was added to each well of the assay plates using an FRD and incubated at room temperature for 1 h. The reaction was stopped by adding 4 ul of detection reagent using an FRD and after 20 min incubation at room temperature the luminescence signal was measured using a ViewLux plate reader (Perkin Elmer, Shelton, CT). Data were expressed as relative luminescence units.
% is scaled to controls: 0 for no effect and ±100 for the full control effect; potency is read from the fitted curve at half-maximal effect.

SMILES | activity change, negative = inhibition | Potency
NC(=O)OCCCc1ccccc1 | 23.9% [at 52.9 µM] (inactive) | 
CCC(C)C(C)(COC(N)=O)COC(N)=O (stereo not given) | 5.73% [at 52.9 µM] (inactive) | 
CCOC(=O)N(C)N=O | 6.25% (inactive) | 
O=C(Cl)/C=C/C(=O)Cl | 33.1% (inactive) | 
C(COCC1CO1)OCC1CO1 (stereo not given) | 0.39% (inactive) | 
N=C(N)[Se] | 1.33% (inactive) | 
NNCc1ccccc1 |  | 32300 nM (active)
COP(=O)(O)OC | 0.0624% (inactive) | 
CC(C)(C)NC[C@H](O)c1ccc(O)cc1Cl | 3.19% [at 52.9 µM] (inactive) | 
CCNc1nc(Cl)nc(NC(C)(C)C)n1 | -11.9% (inactive) | 
CC(O)CCl (stereo not given) | 16.7% (inactive) | 
CCN[C@H](C)Cc1cccc(C(F)(F)F)c1 | 0.421% (inactive) | 
CC[C@@H](CO)NC(=O)[C@@H]1C=C2c3cccc4[nH]cc(c34)C[C@H]2N(C)C1 | -37.6% [at 52.9 µM] (inactive) | 
CNC(=O)O/N=C(/CSC)C(C)(C)C | 8.97% (inactive) | 
ClCOCCl | 6.47% (inactive) | 
O=C/C=C/c1ccco1 | -1.11% (inactive) | 
CC(C)(C)c1cc(O)ccc1O | -19% (inactive) | 
CCNP(=S)(OC)O/C(C)=C/C(=O)OC(C)C (stereo not given) |  | 1260 nM (active)
CCN(CCO)CCO | 4.17% (inactive) | 
CCN[C@@H](C)Cc1cccc(C(F)(F)F)c1 | 2.91% [at 52.9 µM] (inactive) | 

SMILES | activity change, negative = inhibition | Potency
CC(C)(C1CCC(O)CC1)C1CCC(O)CC1 (stereo not given) | 3.15% (inactive) | 
CCN(CC)C1CCCCC1 | 9.18% (inactive) | 
Brc1c(Br)c(Br)c(Br)c(Br)c1Br | 2.63% [at 10.5 µM] (inactive) | 
COc1cc(CCN)cc(OC)c1OC | -22.2% (inactive) | 
NC(=O)CS(=O)C(c1ccccc1)c1ccccc1 (stereo not given) | 1.39% [at 52.9 µM] (inactive) | 
CN(CCO)CCO | 0.138% (inactive) | 
CNC(=O)NC(O)C(Cl)(Cl)Cl (stereo not given) | 11.4% [at 52.9 µM] (inactive) | 
CCCN1CCC[C@@H]2Cc3[nH]ncc3C[C@H]21 | 5.75% [at 52.9 µM] (inactive) | 
CCCCCCC1CCOC1=O (stereo not given) | 22.8% (inactive) | 
OP(O)c1ccccc1 | 7.53% (inactive) | 
O=C1C2CC=CCC2C(=O)N1SC(Cl)(Cl)Cl (stereo not given) | -7.19% (inactive) | 
O=C(Cl)OCc1ccccc1 | 5.58% (inactive) | 
CCOP(=S)(OCC)Oc1ccc(Cl)cc1Cl |  | 2830 nM (active)
CCC(=O)OC1(c2ccccc2)CCN(C)CC1 | 1.6% (inactive) | 
CN1C(=O)COc2c(C(=O)NC3CN4CCC3CC4)cc(Cl)cc21 (stereo not given) | -1.36% [at 52.9 µM] (inactive) | 
C=C1CC[C@@]2(O)[C@H]3Cc4ccc(O)c5c4[C@@]2(CCN3CC2CC2)[C@H]1O5 | 3.89% [at 52.9 µM] (inactive) | 
CC(Cl)(Cl)Cl | 2.46% (inactive) | 
COc1cc(CC(C)N)cc(OC)c1OC (stereo not given) | 4.74% (inactive) | 
O=C(O)c1c(Cl)ccc2cc(Cl)cnc12 | -8.03% (inactive) | 
CCCCOC(C)=O | -0.524% (inactive) | 

Source: PubChem BioAssay (Tox21)
